Assays:
Settings in all cases: concentration: 1 μM, replicates: in singlicate; n = 1
CDKL2 = system: CDKL2
CDKL3 = system: CDKL3
CDKL5 = system: CDKL5
CHEK1 = system: CHEK1
CHEK2 = system: CHEK2
CIT = system: CIT
CLK1 = system: CLK1
CLK2 = system: CLK2
CLK3 = system: CLK3
CLK4 = system: CLK4
CSF1R-autoinhibited = system: CSF1R-autoinhibited
CSF1R = system: CSF1R
CSK = system: CSK
CSNK1A1L = system: CSNK1A1L
CSNK1A1 = system: CSNK1A1
CSNK1D = system: CSNK1D
CSNK1E = system: CSNK1E
CSNK1G1 = system: CSNK1G1
CSNK1G2 = system: CSNK1G2
CSNK1G3 = system: CSNK1G3
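Also: KINOMEscan kinase panel screen.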

Compound | %Inh (CDKL2) | %Inh (CDKL3) | %Inh (CDKL5) | %Inh (CHEK1) | %Inh (CHEK2) | %Inh (CIT) | %Inh (CLK1) | %Inh (CLK2) | %Inh (CLK3) | %Inh (CLK4) | %Inh (CSF1R-autoinhibited) | %Inh (CSF1R) | %Inh (CSK) | %Inh (CSNK1A1L) | %Inh (CSNK1A1) | %Inh (CSNK1D) | %Inh (CSNK1E) | %Inh (CSNK1G1) | %Inh (CSNK1G2) | %Inh (CSNK1G3)
COc1ccc(Nc2nccc(N3CCC(NC(=O)Nc4ccc5c(c4)OCO5)C3)n2)cc1 (stereo not drawn) [GSK1379745] | 8% | 0% | 0% | 1% | 0% | 0% | 15% | 1% | 9% | 19% | 16% | 0% | 0% | 24% | 0% | 83% | 22% | 1% | 2% | 16%
O=C(Nc1ccccc1)Nc1ccc(Oc2ccc3nccn3n2)cc1 | 5% | 0% | 0% | 0% | 49% | 3% | 30% | 0% | 0% | 0% | 0% | 39% | 0% | 6% | 19% | 1% | 1% | 0% | 0% | 29%
Cn1ccc2ncnc(Nc3ccc(Oc4cccc(Cl)c4)c(Cl)c3)c21 | 23% | 26% | 23% | 2% | 7% | 0% | 0% | 0% | 0% | 1% | 1% | 17% | 46% | 16% | 14% | 10% | 0% | 6% | 0% | 0%
O=c1cc(N2CCOCC2)nc2n(Cc3cccc(Cl)c3)ccn12 [GSK2296823] | 26% | 0% | 4% | 18% | 0% | 10% | 47% | 1% | 20% | 24% | 0% | 1% | 0% | 12% | 42% | 19% | 34% | 10% | 0% | 23%
Fc1cccc(COc2ccc(Nc3ncnc4nn5ccccc5c34)cc2Cl)c1 [GW689066] | 1% | 0% | 0% | 0% | 28% | 0% | 9% | 0% | 0% | 0% | 37% | 0% | 0% | 0% | 0% | 3% | 14% | 0% | 0% | 3%
Fc1cccc(COc2ccc(Nc3ncnc4sc(-c5ccc[nH]5)cc34)cc2Cl)c1 [GW707818] | 14% | 0% | 0% | 7% | 21% | 27% | 29% | 8% | 0% | 100% | 28% | 17% | 13% | 0% | 0% | 9% | 8% | 0% | 3% | 31%
Cc1ccc(C)c(NC(=O)NCCNc2ccnc(Nc3ccc(F)cc3)n2)c1 [GSK1379878] | 0% | 0% | 0% | 5% | 0% | 8% | 23% | 0% | 0% | 0% | 15% | 7% | 100% | 0% | 11% | 0% | 33% | 0% | 0% | 24%
FC(F)(F)c1cc(Nc2nccc(-c3c(-c4ccc(Cl)cc4)nn4ncccc34)n2)ccc1Cl [GW829351] | 28% | 0% | 0% | 0% | 4% | 17% | 0% | 22% | 0% | 0% | 0% | 0% | 0% | 0% | 0% | 81% | 79% | 0% | 0% | 0%
CCc1nc(-c2cccc(N(C)S(=O)(=O)c3ccccc3)c2)c(-c2ccnc(Nc3ccc(N4CCN(C(C)=O)CC4)nc3)n2)s1 [GSK1645895] | 47% | 0% | 4% | 7% | 0% | 31% | 25% | 12% | 27% | 0% | 0% | 17% | 50% | 0% | 0% | 2% | 55% | 20% | 0% | 26%
Cl.Cn1ccc(-c2cccc(Nc3ccnc4cc(-c5nccs5)ccc34)c2)n1 [GW525701] | 61% | 0% | 0% | 24% | 0% | 3% | 1% | 0% | 0% | 37% | 29% | 0% | 0% | 5% | 0% | 12% | 21% | 5% | 0% | 0%
CNc1nccc(-c2c(-c3ccc(F)cc3)ncn2C2CCN(C)CC2)n1 [SB-222903] | 0% | 0% | 0% | 0% | 6% | 53% | 0% | 3% | 12% | 0% | 0% | 0% | 0% | 38% | 95.5% | 94% | 99.5% | 0% | 0% | 0%
CCc1nc(-c2cccc(C)c2)c(-c2ccnc(NC(=O)c3ccccc3)c2)s1 | 0% | 0% | 10% | 0% | 34% | 42% | 0% | 0% | 0% | 16% | 11% | 11% | 1% | 39% | 81% | 89% | 82% | 0% | 3% | 0%

— PMC5540273 (PLoS ONE, 2017)
